FadD28 binding – blocks FadD28 binding to the bisubstrate probe | hit rate 0.22% among 360,000 | fluorescence polarization | inhibition, % at 12.5 µM; in the data active = inhibition above about 8.5%, passing the limit was not always enough; inconclusive = no clear call, values can overlap the other calls
Rv3671c inh – Rv3671c (M. tuberculosis) protease inhibition; inhibition, % at 5.96 µM; hit rate 0.048% among 320,000; AID 2606; P9WHR9; in the data active = inhibition above about 38%;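 note: extracellular domain of Rv3671c used as enzyme; 0% = enzyme with DMSO and 100% = no enzyme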
Mtb FBA inh – inhibits M. tuberculosis FBA enzyme; P9WQA3; purified M. tuberculosis FBA, fluorescence read-out; hit rate 2.3% among 360,000; inhibition, % at 1 µM; in the data active = inhibition above about 27%;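 note: 0% = vehicle and 100% = reference inhibitor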
Target sequence (P9WQA3 whole entry, looked up): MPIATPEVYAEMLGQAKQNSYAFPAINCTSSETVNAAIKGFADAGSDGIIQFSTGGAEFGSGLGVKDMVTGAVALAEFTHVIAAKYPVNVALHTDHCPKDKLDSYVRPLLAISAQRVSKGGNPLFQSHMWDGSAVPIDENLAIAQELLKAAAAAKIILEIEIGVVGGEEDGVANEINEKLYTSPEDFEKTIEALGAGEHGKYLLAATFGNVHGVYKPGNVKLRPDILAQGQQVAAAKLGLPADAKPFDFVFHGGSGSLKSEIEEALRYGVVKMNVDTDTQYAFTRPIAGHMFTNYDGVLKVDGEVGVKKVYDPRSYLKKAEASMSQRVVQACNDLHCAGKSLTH
Mtb UGM inh – blocks M. tuberculosis UGM enzyme; inhibition, % at 10 µM; hit rate 0.06% among 320,000; purified UGM, fluorescence polarization probe displacement; P9WIQ1; in the data active = inhibition above about 10%, passing the limit was not always enough; inconclusive = no clear call, values can overlap the other calls
Mtb hypoxia inh – Mtb hypoxia fluorescent reporter inhibition; M. tuberculosis hypoxia-regulated fluorescent reporter, fluorescence; fluorescence inhibition, % (no concentration beside the values); hit rate 0.1% among 300,000; AID 1159583; in the data active = fluorescence inhibition mostly above about 23%, no sharp cut-off; inactive = mostly below about 17%
GDH-TPI counter – counter-screen for M. tuberculosis FBA inhibitors: GDH-TPI coupled enzymes. GDH-TPI coupled enzyme counterscreen, NADH absorbance. hit rate 1.2% among 360,000. inhibition, % at 4.8 µM; in the data active = inhibition above about 30%;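 note: 0% = DMSO wells and 100% = wells lacking the enzyme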
Active calls of the source: *; ? = inconclusive; . = no result shown; + = active, no number. In the library only some 3.5% were active in any assay of this set; here they are far more common.

SMILES | FadD28 binding | Rv3671c inh | Mtb FBA inh | Mtb UGM inh | Mtb hypoxia inh | GDH-TPI counter
COC(=O)c1cnn(-c2ccc(F)cc2F)c1/C=N/NC(=S)NC(C)(C)C | -1 | -14 | -1 | 5 | . | 36*
Cn1cccc1/C=N/NC(=O)c1ccncc1 | 0 | -4 | 1 | 0 | . | 35*
Brc1ccc(-c2nnc(-c3cccnc3)o2)cc1 | -4 | -13 | 2 | 1 | 4 | -5
COCCN1C(=O)NC(c2ccccc2)C(C(C)=O)=C1C (stereo not given) | . | . | . | . | 11 | .
Cc1ccc(C(=O)N/C(=C\c2ccc(F)cc2)C(=O)NCc2ccncc2)cc1 | -2 | 7 | 3 | . | 6 | 1
NCCCCC1CN=C(N)N1CCc1cccc2ccccc12 (stereo not given) | . | . | . | . | 6 | .
O=C(O)c1cccc(Cn2c(Cl)c(/C=N/NC(=O)c3ccc(O)cc3)sc2=O)c1 | -16 | -9 | -5 | 2 | . | 34*
O=C(O)c1ccc(N=c2oc3cc(O)ccc3cc2C(=O)NCc2ccccc2)cc1 | ? | -58 | + | 3 | 9 | 13
COC(=O)c1sc(NC(=O)c2ccc(C)o2)nc1C | -2 | 8 | 0 | 0 | 11 | 35*
CCNC(=S)N/N=C(\C)c1ccc(Cl)s1 | -3 | 3 | -1 | -2 | . | 31*
CCNC(=S)N/N=C/c1ccc(C#N)cc1 | -3 | 0 | -5 | -1 | . | 39*
COC(=O)C1=C(c2cc3ccccc3s2)CC2CCC1N2C (stereo not given) | . | . | . | . | 2 | .
CN1c2ccsc2/C(=N/NC(=O)c2c(F)cccc2F)CS1(=O)=O | -5 | 2 | 0 | 4 | . | 34*
O=C(CN1C(=O)S/C(=C\C=C\c2ccccc2)C1=O)Nc1ccc(C(=O)O)cc1 | -6 | -68 | -1 | 1 | 11 | 57*
O=C(NC1CC1)c1cccc(-c2cncc3nccn23)c1 | -4 | . | 185* | . | . | 16
COc1cc(/C=N/NC(=O)c2cc(-c3c(C)nn(-c4ccccc4)c3C)n[nH]2)ccc1O | -5 | -10 | -1 | 0 | . | 33*
COc1cc(-c2cnc3c(NC=O)cc(-c4ccc(N5CCN(C)CC5)cc4)cn23)cc(OC)c1OC | 0 | . | 1 | . | . | 11
COc1ccc2nc(N3CCOCC3)cc(C)c2c1 | -1 | 1 | 85* | 0 | 17 | 15
CC(=O)Nc1ccc2nc(-c3cccs3)[nH]c2c1 | 2 | -3 | + | 2 | 5 | 44*
Cc1onc(-c2ccccc2Cl)c1C(=O)Nc1cccc(-c2nc3ncccn3c2C)c1 | -3 | 1 | 175* | 1 | 1 | 26
Cc1cc(-c2nc3ncccc3o2)ccc1N | 0 | 5 | + | 1 | . | 45*
Cn1c(=S)n(CCC(=O)O)c2ccccc21 | -3 | 11 | 0 | -1 | 3 | 2
Cc1cc(=O)oc2c(CN3CC(C)OC(C)C3)c(O)c(Cl)cc12 (stereo not given) | -2 | -3 | + | 5 | 10 | -3
C/C(=N\NS(=O)(=O)c1ccc(C)c([N+](=O)[O-])c1)c1cc2ccccc2o1 | 0 | 2 | -3 | 0 | . | 41*
COc1ccccc1/C=C/C=NNC(=O)CCn1cnc2ccccc21 | . | . | . | . | 4 | .
SMILES | FadD28 binding | Rv3671c inh | Mtb FBA inh | Mtb UGM inh | Mtb hypoxia inh | GDH-TPI counter
Cn1cc(/C=C(\NC(=O)c2ccccc2)C(=O)NCCCN2CCOCC2)c2ccccc21 | -1 | -2 | 2 | -2 | 6 | 33*
O=c1cnnc(NN=Cc2ccc3c(c2)OCO3)[nH]1 | . | . | . | . | 9 | .
O=C(NN=Cc1ccco1)C12CC3CC(CC(C3)C1)C2 | . | . | . | . | 9 | .
CCN(C(=O)COC(=O)c1cc(-c2ccc(C)o2)nc2ccccc12)C1CCS(=O)(=O)C1 (stereo not given) | -1 | 1 | 3 | -1 | 17 | 10
CC#CCN1c2ccccc2[C@]23CC(C(=O)OC)N(C(=O)c4ccc(Br)cc4)C2=NC(C(=O)OC)=C(C(=O)OC)C13 (stereo not given in full) | . | . | . | . | 1 | .
COc1ccc2cc3cc(C(=O)NCC4CCCO4)oc3nc2c1 (stereo not given) | -2 | 4 | + | 0 | . | 30
O=c1[nH]c(=S)c2ncn(-c3ccccc3)c2[nH]1 | 1 | 1 | 2 | -2 | 5 | 31*
CCc1ccc(N2CC(C(=O)NN=Cc3cc([N+](=O)[O-])ccc3O)CC2=O)cc1 (stereo not given) | . | . | . | . | 6 | .
COc1cc(OC)c(OC)cc1/C=N/NC(=O)c1ccc(=O)n(C)c1 | 0 | 1 | -1 | 3 | . | 54*
COc1ccc2cc(-c3cc(C(=O)O)c4ccccc4n3)ccc2c1 | -6 | -1 | 13 | -1 | . | 36*
COc1cc(C=NNC(=O)c2cccnc2)cc2c1OCO2 | . | . | . | . | 2 | .
COc1ccc2nc(/C=N/NC(=O)CCNC(=O)OC(C)(C)C)ccc2c1 | -2 | 9 | 69* | 3 | . | 52*
COC(=O)C1CC1C(NC(=O)c1cnccn1)c1ccccc1 (stereo not given) | . | . | . | . | 12 | .
Cc1ccc(CNC(=O)c2cc3c(=O)n4ccccc4nc3n(CC3CCCO3)c2=N)cc1 (stereo not given) | -3 | -6 | + | 0 | 9 | 3
CC(=O)Oc1ccc2ccc(=O)oc2c1 | 1 | -9 | + | -2 | . | 9
NC(=O)c1sc2nc(-c3ccccc3)ccc2c1N | -4 | -1 | 0 | 1 | 12 | -2
CNC(=O)/C(C#N)=C\c1cc(C)n(-c2ccc(N3CCOCC3)cc2)c1C | 1 | 6 | 3 | -2 | -10 | 31*
CN(Cc1ccccc1F)Cc1cc(=O)oc2cc(O)c(Cl)cc12 | -3 | -1 | + | -1 | 4 | 7
CCCCN1C(=O)C(=O)NCC1C(C)O (stereo not given) | . | . | . | . | 2 | .
Nc1cccc(N2C(=O)c3cccc4c(N)ccc(c34)C2=O)c1 | 0 | 6 | -10 | 29* | . | 2
CC(=NOC(=O)c1c(-c2ccccc2Cl)noc1C)c1ccncc1 | . | . | . | . | 9 | .
c1ccc(CSC2=NNC(c3ccccn3)S2)cc1 (stereo not given) | -2 | 8 | -2 | 4 | 1 | 13
COc1cc(C=NNc2cccc(C)c2)cc(Br)c1O | . | . | . | . | -2 | .
O=C(NN=Cc1ccc(O)c(O)c1)NN=Cc1ccc(O)c(O)c1 | . | . | . | . | 11 | .

Compound activity as filed in PubChem.
